Measured values as given in the supplement of paper PMC3334620.
The full ranking holds about 33,000 sequences; the median of “E-score (-0.5 to 0.5)” is about -0.043, and the highest 2% start at about 0.37. The list comes from a sample in which the highest values are over-represented; it also holds similar and randomly drawn sequences.

What follows are sequences tested against T1, Upc2 (UniProt Q12151) (assay: PBM E-score (8-mer binding enrichment) (E-score (-0.5 to 0.5)); higher = stronger / more preferred TF binding). Conditions: protein concentration: 200 nM; construct: GST-full length.
T1 sequence: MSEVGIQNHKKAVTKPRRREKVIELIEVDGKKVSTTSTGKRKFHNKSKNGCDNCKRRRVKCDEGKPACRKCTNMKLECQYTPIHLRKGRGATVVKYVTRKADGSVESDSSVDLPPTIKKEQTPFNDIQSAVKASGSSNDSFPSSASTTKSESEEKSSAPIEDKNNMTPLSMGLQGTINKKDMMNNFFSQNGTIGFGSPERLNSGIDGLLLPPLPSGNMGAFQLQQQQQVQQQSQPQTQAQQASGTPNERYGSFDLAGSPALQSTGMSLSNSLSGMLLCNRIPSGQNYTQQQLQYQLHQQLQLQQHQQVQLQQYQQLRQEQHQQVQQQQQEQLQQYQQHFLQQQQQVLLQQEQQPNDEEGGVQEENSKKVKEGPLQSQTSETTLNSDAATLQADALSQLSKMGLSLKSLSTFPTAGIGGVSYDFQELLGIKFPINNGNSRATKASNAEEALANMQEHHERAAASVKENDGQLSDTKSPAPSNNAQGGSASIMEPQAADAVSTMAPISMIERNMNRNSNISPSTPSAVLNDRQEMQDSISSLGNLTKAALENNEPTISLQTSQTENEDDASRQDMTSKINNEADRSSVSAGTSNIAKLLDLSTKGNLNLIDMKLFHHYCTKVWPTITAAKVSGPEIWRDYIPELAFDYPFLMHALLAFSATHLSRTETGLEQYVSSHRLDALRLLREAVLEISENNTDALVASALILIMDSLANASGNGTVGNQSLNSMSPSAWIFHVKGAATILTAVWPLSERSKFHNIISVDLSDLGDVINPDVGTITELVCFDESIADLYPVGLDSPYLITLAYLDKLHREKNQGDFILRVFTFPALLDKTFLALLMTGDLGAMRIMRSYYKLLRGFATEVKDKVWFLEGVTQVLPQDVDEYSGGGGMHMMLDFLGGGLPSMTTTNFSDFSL
Method: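 Universal 'all 10-mer' protein binding microarrays (Agilent AMADID 015681) probed with GST-tagged S. cerevisiae TFs (full-length or DBD) made by in vitro transcription/translation (PURExpress), about 100-200 nM. Bound TF was detected with fluorescent anti-GST. Each ungapped 8-mer (which stands for itself and its reverse complement) is scored by the PBM enrichment score (E-score), a modified Wilcoxon-Mann-Whitney statistic from -0.5 to +0.5, computed with the Universal PBM Analysis Suite. Scale: above 0.35 generally sequence-specific binding.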

Row | Sequence | PBM E-score
1 | GAATTTGA | -0.0533
2 | GGCTTTGA | -0.0097
3 | CGCAGTCA | -0.228
4 | GCTCCTAC | 0.0461
5 | GCCGAGAA | 0.068
6 | AAGGGGGC | 0.0404
7 | CATACGAC | 0.466
8 | CAGACCAG | -0.0598
9 | TGAACGAA | 0.458
10 | CAGTACGC | 0.037
11 | CCATACTA | -0.101
12 | CGGGGGGC | 0.063
13 | AGGTACGA | 0.47
14 | GTGCTCGA | 0.0349
15 | CTTAACGC | 0.17
16 | AGGGAACG | 0.39
17 | TGAAATCA | -0.103
18 | ATCGAGAG | 0.0513
19 | CGCCCAAG | -0.0616
20 | TGTACGAA | 0.479
21 | CTACGGGC | -0.0221
22 | ACGATTCA | 0.328
23 | AACGATCT | 0.381
24 | ATGTGAAT | 0.12
25 | CCGTAAAC | 0.396

Row | Sequence | PBM E-score
26 | CGGTCACA | 0.0569
27 | CCCTCTCC | -0.339
28 | ACGAAACT | 0.382
29 | GAGTCAAA | -0.229
30 | CCGACGAA | 0.067
31 | CCATCAAG | -0.12
32 | TAGAAACA | 0.0409
33 | CCCGTTCC | 0.327
34 | GGCTGTGA | -0.125
35 | TCATCAGA | -0.187
36 | CCCTTCGG | -0.0969
37 | GACGACTC | -0.052
38 | GGTTACGA | 0.408
39 | CCTGGGGC | -0.165
40 | CACCACGC | -0.221
41 | GTCCCGTA | 0.25
42 | AGTCGAAG | -0.273
43 | ATACGACG | 0.483
44 | AGCAATCC | -0.121
45 | AATCCATG | -0.252
46 | AAAGGGCC | -0.285
47 | AGAACGAT | 0.342
48 | GGTATATA | 0.152
49 | GCCAATAC | 0.0787
50 | CCGTCGTA | 0.457

Row | Sequence | PBM E-score
51 | ACCCAACA | -0.221
52 | AAATCGTG | 0.0785
53 | ACGACGTG | 0.351
54 | AAGACTTG | -0.00965
55 | CGGGTACC | -0.158
56 | CGTTTACC | 0.449
57 | GCGAGCTA | 0.207
58 | AACGTATT | 0.212
59 | ACCAAACA | 0.208
60 | AGAATCAG | -0.0805
61 | GAACGATC | 0.429
62 | CTCATACC | 0.051
63 | GGATGGAA | -0.0401
64 | CCGCACTC | 0.195
65 | CGCTGGAA | -0.186
66 | CCATGCCG | -0.135
67 | CGAATTCA | 0.0713
68 | CCGAGGTC | 0.0232
69 | ATCCGAAC | 0.146
70 | AGACGAAC | 0.29
71 | GATGAAAA | 0.0354
72 | ACTTTTCA | -0.0685
73 | CGCTTACA | 0.178
74 | ACACGGTC | -0.099
75 | CTGAAGAA | -0.299

Row | Sequence | PBM E-score
76 | CGATACGC | 0.267
77 | CCTTATAA | 0.0883
78 | AGAGGCAC | -0.00593
79 | GTACGGAC | 0.35
80 | CCGTACGG | 0.374
81 | CATACCGC | 0.00223
82 | CCATTCTA | -0.068
83 | AACGCTAT | 0.0885
84 | ACTTTACT | -0.151
85 | GAGCAGCA | -0.098
86 | TCGTTCCA | 0.46
87 | ACAATAAT | 0.0963
88 | AATACGCT | 0.212
89 | ATCTCGTC | 0.123
90 | AATAAACA | 0.0907
91 | GGATCGAA | 0.211
92 | ATAAGATA | 0.146
93 | AGCGTTCA | -0.0376
94 | CGACGACA | 0.173
95 | TTGTAAAA | 0.0751
96 | TTCAGCAA | -0.0506
97 | CGTCGATC | -0.0198
98 | GGCTGATA | -0.0951
99 | AGGACAGA | -0.347
100 | ACCTAAGA | 0.0242

Row | Sequence | PBM E-score
101 | CTCTCGTA | 0.453
102 | ATCTAGCA | -0.206
103 | CCTACTCC | -0.318
104 | AAGCGACT | 0.243
105 | CAACTGCG | -0.0371
106 | ATTCGTGA | 0.0183
107 | CACAGTGA | -0.0917
108 | CGATCGTC | 0.128
109 | CGCCGCTC | -0.0776
110 | ACAAGGTA | 0.104
111 | CGGTATAG | 0.225
112 | GTTAACTA | 0.157
113 | TAGTACAA | 0.00376
114 | AAAGAATA | 0.091
115 | AAAAAGTT | -0.0419
116 | CGTTCGGA | 0.265
117 | CGCGAGAA | 0.0746
118 | TAACTCAA | -0.0155
119 | AACTCGTC | 0.0662
120 | CATTAAGC | 0.0328
121 | GGTACAGA | -0.0181
122 | AGAACACC | -0.039
123 | CATATATC | 0.114
124 | GGTATAAC | 0.135
125 | CGTACGTA | 0.364

Row | Sequence | PBM E-score
126 | AAACGCTT | 0.156
127 | TACGACGA | 0.465
128 | ACATCGTA | 0.425
129 | ATGAGTGA | -0.101
130 | GCAAACAA | 0.00753
131 | GGCAGAGA | -0.14
132 | GCGTTCCC | 0.0703
133 | ATTGATAC | 0.173
134 | CTCGTAAC | 0.425
135 | GGTCTGTA | 0.0803
136 | AACGACTG | 0.389
137 | CGTCGATA | -0.028
138 | CCCGTATA | 0.479
139 | GGTACGAA | 0.459
140 | CGTGATTA | 0.0822
141 | CCTCGTAG | 0.389
142 | CGCTAGAC | -0.0752
143 | GAGCGATA | 0.218
144 | CCGTTTAG | 0.468
145 | CACGAAGC | 0.017
146 | ACGACTCT | 0.319
147 | GTACGAGA | 0.472
148 | ACGTCCCA | -0.208
149 | GCGTAAAA | 0.302
150 | ACAGTTTC | -0.0564

Row | Sequence | PBM E-score
151 | CGCGTTTA | 0.415
152 | CATACGAG | 0.486
153 | AGGTATAT | -0.0562
154 | AACGAAGT | 0.415
155 | ACCATACG | 0.399
156 | CGAACGCC | 0.0792
157 | GGTACAAA | 0.0128
158 | TACGAATA | 0.415
159 | CTGAACGC | 0.121
160 | AACGAACG | 0.419
161 | AACGACCC | 0.365
162 | GGGGGCGA | -0.119
163 | CTATCAGA | -0.13
164 | ACGAGCGC | 0.347
165 | ACTAGAGC | -0.0879
166 | ATGAGATG | -0.243
167 | AAAACGTA | 0.123
168 | AGTTACGA | 0.383
169 | AGTTGCGA | 0.0264
170 | GGTTTGCA | 0.0633
171 | CCACAGAC | -0.169
172 | AACGACGT | 0.408
173 | GCAGTGGA | -0.123
